GoLoco inh red: blocks human Gai1 binding to RGS12 GoLoco peptide, red readout; actives 0.44% (n = 230,000); Potency, µM (doses to about 61.6 µM), for the others: top-dose activity, negative = inhibition, actives largely listed as inhibitors; P63096; Gai1:RGS12 GoLoco peptide FP, rhodamine, 10 min; active means well fitted inhibition curve with a large enough effect, not every such curve was filed as active; inactive means no such curve, though single readings can be large or run the other way; further: nearly all actives have a fitted effect of over 30% in size
Target sequence (P63096 whole entry, looked up): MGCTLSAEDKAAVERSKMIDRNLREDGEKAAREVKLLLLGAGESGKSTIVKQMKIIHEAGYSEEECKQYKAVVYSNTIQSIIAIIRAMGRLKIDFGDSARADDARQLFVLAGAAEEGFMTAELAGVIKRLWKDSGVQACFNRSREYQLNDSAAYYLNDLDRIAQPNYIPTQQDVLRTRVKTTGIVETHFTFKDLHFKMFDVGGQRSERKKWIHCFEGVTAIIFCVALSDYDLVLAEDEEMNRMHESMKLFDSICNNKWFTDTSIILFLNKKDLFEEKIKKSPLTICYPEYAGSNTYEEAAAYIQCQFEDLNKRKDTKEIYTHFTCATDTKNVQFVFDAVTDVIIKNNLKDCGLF
Tau fluor cs: counter-screen for tau fibril formation inhibitors | tau K18 P301L Alexa594 fluorescence, heparin fibrillization | Potency, µM (highest dose often 57.7 µM), without a hit: at the top dose activity change, negative = decrease | actives 0.93% (n = 280,000); further: nearly all actives have a fitted effect of over 55% in size
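Human K18 P301L tau (15 uM unlabeled plus 0.24 uM Alexa 594-labeled, final) in 100 mM sodium acetate pH 7 was mixed with compound and 20 uM heparin and incubated 6 hr at 37 C.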
TexasRed fluor: alters Texas Red total fluorescence, flagging assay interference. TRb/SRC2 Texas Red total fluorescence interference. actives 0.29% (n = 280,000). AID 1479. Potency, µM (top dose mostly 106 µM), for inactives: top-dose fluorescence change, negative = quenching; active means well fitted curve in either direction with a large enough effect; inconclusive means small, poorly fitted or top-dose-only effect
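Human TRb ligand-binding domain at 0.6 uM with 20 nM Texas Red SRC2 peptide in Tris buffer containing 1 uM T3 and 5% DMSO, incubated with compound 5 h at ambient temperature. Total fluorescence (555/632 nm) calculated as parallel + 2 × perpendicular.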
Tau ThT inhib: blocks human tau fibril formation measured by thioflavin T; recombinant tau K18 P301L (four-repeat tau fragment), heparin-induced fibrillization, ThT fluorescence; Potency, µM (highest dose often 57.4 µM), for inactives: at the top dose activity, negative = inhibition, most hits filed as inhibitors; actives 2.1% (n = 270,000); P10636; further: nearly all actives have a fitted effect of over 55% in size
Target sequence (P10636 561-689 P618L limits assumed): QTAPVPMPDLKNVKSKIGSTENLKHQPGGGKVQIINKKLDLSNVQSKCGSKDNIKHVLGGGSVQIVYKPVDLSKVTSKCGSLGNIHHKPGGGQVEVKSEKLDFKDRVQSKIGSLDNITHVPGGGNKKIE
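K18 P301L tau (15 uM + 0.24 uM Alexa 594-tagged), heparin 20 uM, NaOAc pH 7, 6 h 37 C; ThT 30 uM, 1 h RT, ex 450/em 510 nm.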
TRb-SRC2 inh: inhibitors of human thyroid hormone receptor beta-SRC2 interaction | Potency, µM (titrated, usually from 106 µM), without a hit: at the top dose activity change, negative = inhibition, actives largely listed as inhibitors | AID 1469 | P10828 | TRbeta-SRC2 peptide binding, fluorescence polarization; receptor liganded with 1 µM T3 | actives 0.065% (n = 280,000);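 further: plate controls were bound peptide for no effect and peptide without receptor for full effect; nearly all actives have a fitted effect of over 50% in size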
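Quantitative HTS by FP: 0.6 uM TRb LBD, 20 nM labeled SRC2 20-mer, 1 uM T3, 5% DMSO; 5 hr ambient incubation; % activity per concentration and potencies from concentration series.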
Tau FP inhib: tau fibrillization inhibition (FP). P10636. K18 P301L tau heparin fibrillization, Alexa594 FP, 6 h. Potency, µM (series often up to 57.7 µM), for the others: at the top dose activity, negative = inhibition, hits mostly inhibitors. actives 0.39% (n = 280,000). AID 1468; further: nearly all actives have a fitted effect of over 55% in size
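FP of Alexa 594-tau after heparin (20 uM) induction. Substrate: human K18 P301L, 15 uM unlabeled, 0.24 uM labeled. Buffer 100 mM sodium acetate pH 7. 6 hr, 37 C.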
Numbers without * were called inactive; ? = inconclusive; / = no result given; [ ] = remark or other dose. In the library only some 3.2% were active in any assay of this set; here they are far more common. Unless noted, the call rests on the fitted dose curve; in most records, active means well fitted curve in the direction sought with a large enough effect; inconclusive means small, poorly fitted or top-dose-only effect, or another doubt; inactive means no such curve, though single readings can be large; an effect the other way counts as inactive or inconclusive. Unless noted, on the % scale 0 is the no-effect control and ±100 the full control effect; potency means the concentration at half of the fitted maximal effect.

SMILES	GoLoco inh red	Tau fluor cs	TexasRed fluor	Tau ThT inhib	TRb-SRC2 inh	Tau FP inhib
C[N+]1([C@H](CO)Cc2c[nH]c3ccccc23)Cc2ccccc2C1	5%[14.2 µM]	/	/	/	/	/
COc1cccc(-c2nnc3n2N=C(c2c(OC)cccc2OC)CS3)c1OC	/	/	-2%	/	4%	/
CC(=O)C1(C)CC2(CC(C)(C)OC2=O)C(=O)O1 (stereo unspecified)	-3%	-15%	-1%	-9%	0%	2%
CN(C)c1ncc2nc(CCc3ccccc3)c(=O)n(Cc3cccs3)c2n1	3%	/	/	/	/	/
CCOc1ccc(NC(=O)CCc2nnc3n(C)c(=O)c4sccc4n23)cc1	/	-16%	0.035µM*[quencher]	?	30%[53 µM]	4%
COC(=O)c1ccc(OS(=O)(=O)c2ccc(NC(C)=O)cc2)cc1	7%	-11%	-1%	0%	-5%	-10%
CC(C)=CCC/C(C)=C/CC/C(C)=C/CSCC(=O)O	8%	4%	-3%	?	5%	11%
CNC(=S)N/N=C/c1ccc(-c2ccc(Cl)c([N+](=O)[O-])c2)o1	27%	?	-3%	?	-2%	-13%
Cc1[nH]n(-c2ncc(-c3ccc(Cl)cc3)s2)c(=O)c1C(c1ccc(Cl)cc1)C(C#N)C#N (stereo unspecified)	14%	?	-22%	11µM*	4%	40µM*
O=C(Nc1nc(-c2cccnc2)cs1)c1cccc([N+](=O)[O-])c1	2%	-7%	2%	-7%	4%	4%
CCCOC(=O)c1ccc(Oc2c(-c3ccc(OCC)cc3O)n[nH]c2C)cc1	-7%	7.9µM*[quencher]	0%	-13%	8%	?
CC(C)COc1ccc(C(=O)Nc2sc3c(c2C(=O)O)CC(C)(C)OC3)cc1	6%	?	1%[53 µM]	16µM*	14%[53 µM]	-8%
CO[C@@H](CCOCc1ccccc1)C[C@H]1O[C@H](C(=O)OC(C)C)C=C[C@@H]1C	4%	-1%	0%	6%	4%	3%
CN1/C(=C\C(=O)Nc2ccc(F)cc2)C(C)(C)c2ccccc21	/	10µM*[quencher]	-11%	?	4%	10%
O=C1CCCCC/C1=N/Nc1ccc(OCc2ccccc2)cc1	10%	?	0%	11µM*	4%	4%
CN(C)CC1CCn2c(c(C3=C(c4cn(C)c5ccccc45)C(=O)NC3=O)c3ccccc32)C1 (stereo unspecified)	/	/	-4%	/	7%	/
CCOC(=O)c1cc(-c2ccccc2)sc1NC(=O)c1ccc(OC)cc1	-13%	-1%	1%	-8%	3%	-7%
C=CCOc1ccccc1CNc1ccc2c(c1)OCCO2	-1%	?	-1%	18µM*	-3%	0%
CN=c1scc(C)n1/N=C/c1ccc2c(c1)OCO2	4%	?	-3%	11µM*	4%	3%
CCCn1c(C)nc2c(NCCN3CCOCC3)nc(C)nc21	-4%	2%	1%	6%	2%	-4%
O=c1cc(-c2ccc(Cl)c(Cl)c2)[nH][nH]1	10%	?	-4%	3.2µM*	-14%	?
Cc1noc(NS(=O)(=O)c2ccc(N/C=C\C(=O)c3ccc(Br)cc3)cc2)c1C	11%	-25%	-8%	13µM*	3%	-2%
CC1=CC(C)(C)Nc2ccc(OS(=O)(=O)c3ccc(C)cc3)cc21	-3%	5µM*[quencher]	2%	8.9µM*	-14%	?
O=C(CO/N=C/c1cccc([N+](=O)[O-])c1)Nc1ccc2ccccc2c1	-15%	13µM*[quencher]	1%	?	-3%	-6%
CC(C)=CCc1c2c(c3occ(-c4ccc(O)c(O)c4)c(=O)c3c1O)C=CC(C)(C)O2	2%[14.2 µM]	3.5µM*[quencher]	0%	?	5%	25µM*
